Sampled rows, rich in hits. Any-hit rate of the full collection: about 2.1%.
ID4 binder: binds human ID4 protein on microarray; small molecule microarray, Flag-ID4 binding, fluorescence F/B; calls only; actives 1.2% (n = 31,000); call rule not given here;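 also: a binder raises fluorescence above local background on the spot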
Target sequence (P47928 whole entry, looked up): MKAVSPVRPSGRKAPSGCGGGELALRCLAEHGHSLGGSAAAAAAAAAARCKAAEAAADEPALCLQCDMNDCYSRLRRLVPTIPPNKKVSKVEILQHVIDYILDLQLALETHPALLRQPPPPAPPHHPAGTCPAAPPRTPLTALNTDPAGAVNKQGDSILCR
mut p53 react: re-activators of the mutant p53 pathway; SW480 PUMA-promoter luciferase, p53 mutant reactivation; activation, % at 9.98 µM; actives 1.5% (n = 28,000); in the data active = activation above about 52%; inconclusive = no clear call, values can overlap the other calls
STK33 kin inh: inhibitors of human STK33 kinase; Q9BYT3; actives 0.44% (n = 27,000); inhibition, % at 12.5 µM; ADP-Glo luminescence, MBP substrate; in the data active = inhibition above about 20%; inconclusive = no clear call, values can overlap the other calls
A number is an active result; . = inactive; ? = inconclusive; / = not tested or not shown; + = active, no number.

SMILES	ID4 binder	mut p53 react	STK33 kin inh
CCOC(=O)c1c(NC(=S)NCc2cc(C)n(C)n2)sc2c1CCCC2	.	.	.
CSc1cccc(NC(=O)CSc2nnc(-c3cccc(C)c3)n2C)c1	.	.	.
Cc1ccc(C(=O)Nc2cccc(OC(=O)c3cc(S(=O)(=O)N4CCCCC4)ccc3Cl)c2)cc1	+	.	.
O=C(Nc1ccccc1C(=O)OCc1cccc(C(=O)c2ccccc2)c1)c1ccccc1	.	.	.
CC#CC#C/C=C1\C=CC2(OC=CC2OC(=O)C=C(C)C)O1 (stereo not given)	.	.	.
O=S(=O)(N[C@H]1CCN(Cc2ccc(OCCO)cc2)C1)c1cc(Cl)ccc1Cl	/	/	.
CCN(CC)CCCCC1CCN(CC(=O)N2c3ccccc3C(=O)Nc3cccnc32)CC1	+	.	/
O=C(CSc1ncnc2sc3c(c12)CCCC3)Nc1cccc(F)c1	.	.	.
S=C(NCC1CCCO1)Nc1cnn(Cc2ccc(Cl)cc2)c1 (stereo not given)	.	.	.
O=C(COc1ccccc1Cl)Nc1ccccc1[N+](=O)[O-]	.	.	.
NC(=O)CN(c1cc(Cl)ccc1Cl)S(=O)(=O)c1ccccc1	.	.	.
CC(=O)OC[C@]12[C@H](OC(C)=O)[C@H](OC(C)=O)[C@@H]3[C@@H](OC(C)=O)[C@@]14O[C@@]3(C)COC(=O)c1ncccc1CC[C@H](C)C(=O)O[C@@H]([C@H](O)[C@@H]2OC(=O)c1ccccc1)[C@]4(C)O	/	/	.
O=C(CCN1C(=O)c2ccccc2C1=O)Oc1c(-c2ccccc2)oc2ccccc2c1=O	.	53.9	.
CS(=O)(=O)N(CC(=O)Nc1c(F)cccc1F)c1cccc(Br)c1	.	.	.
COc1cc(O)c2c(c1C)C(C)C(O)(CO)OC2=O (stereo not given)	.	.	.
COc1cc(C)c2c(=O)c3c(O)cc(O)cc3oc2c1	/	/	.
Cc1ccccc1OCC(=O)NC(=S)Nc1ccccc1-c1nc2ccccc2s1	.	.	.
COc1ccc(S(=O)(=O)N(C)C[C@H]2Oc3ccc(NC(=O)CCCN(C)C)cc3C(=O)N([C@H](C)CO)C[C@@H]2C)cc1	+	.	/
Cc1ccc(C)c(OCCCCSc2ncccn2)c1Cl	.	.	.
O=C1Nc2ccccc2/C1=C\c1c(Cl)[nH]c2ccccc12	.	.	29
O=C(COc1ccc(Br)cc1)Nc1ccc2oc(-c3ccc(F)cc3)nc2c1	.	69.3	.
COc1cc(SC)ccc1C(=O)NC1CC1	/	/	.
Cc1cccc(-c2nnc(SCC(=O)Nc3ccc(Br)cc3F)o2)c1	.	80	.
NS(=O)(=O)c1ccc(N(S(=O)(=O)c2ccccc2)S(=O)(=O)c2ccccc2)cc1	.	.	/
CCOc1cc(S(=O)(=O)n2nnc3ccccc32)ccc1F	.	.	.
SMILES	ID4 binder	mut p53 react	STK33 kin inh
O=C(CSc1nc(-c2ccccc2)cc(=O)[nH]1)NCC1CCCO1 (stereo not given)	+	.	.
COc1ccc(-c2nc3ccccc3o2)cc1NC(=O)COc1ccc(C(C)C)cc1	.	.	.
CC(=O)NC(Cc1c[nH]c2cc(Cl)ccc12)C(=O)O (stereo not given)	.	.	.
O=C(Cn1cnc2scc(-c3ccc(F)cc3)c2c1=O)Nc1ccc(F)cc1	.	.	.
Cc1ccc(N(C(C)C(=O)Nc2ccccc2C(=O)N2CCCC2)S(C)(=O)=O)cc1 (stereo not given)	.	.	.
O=C(CN1C(=O)c2cccc3cccc1c23)Nc1ccccc1C(=O)N1CCCC1	.	.	.
COc1ccc(C2CC(=O)c3c(O)cc(O)cc3O2)cc1O (stereo not given)	.	63	.
C[C@H]1CN([C@@H](C)CO)C(=O)c2cc(NC(=O)Cc3cn(C)c4ccccc34)ccc2O[C@H]1CN(C)C(=O)Nc1ccccc1	+	.	/
OC(COc1ccccc1Cl)Cn1cnc2ccccc21 (stereo not given)	.	111	.
CCCc1ccc(-c2cc(C(=O)NCc3cnn(C)c3)c3ccccc3n2)cc1	.	105.6	.
N#Cc1c(NC(=O)Cn2c(=O)oc3cc(Br)ccc32)sc2c1CCCC2	.	.	.
C[C@@H]1CN([C@H](C)CO)C(=O)c2cc(NC(=O)Cc3cn(C)c4ccccc34)ccc2O[C@H]1CN(C)C(=O)Nc1ccccc1	.	.	/
Cc1ccc2nc(Nc3nc(CSc4nnc(C)s4)cc(=O)[nH]3)nc(C)c2c1	.	54	.
Cc1ccccc1OCC(=O)Nc1cccc(-c2nc3ccccc3s2)c1	.	79	.
CCc1cccc(C)c1NC(=O)CSc1nc2sc3c(c2c(=O)n1C)CCC(C)C3 (stereo not given)	.	.	.
CCN(CC)C(=O)c1sc(NC(=S)Nc2cnccn2)c(C(=O)OC)c1C	.	.	.
OC(c1ccccc1)c1oc2ccccc2c1-c1cnn(-c2ccccc2)c1 (stereo not given)	/	/	.
COC(=O)c1c(NC(=S)NCc2cc(C)n(C)n2)sc2c1CCCCCC2	.	.	.
Cc1cc(Cl)ccc1OC(C)C(=O)Nc1cccc(-c2nnc(-c3ccccc3)o2)c1 (stereo not given)	.	85	.
O=C(c1ccco1)n1nc(-c2ccc(Cl)cc2)nc1NCc1ccco1	.	.	.
N#Cc1ccccc1CSc1nnc(-c2ccco2)n1-c1ccccc1	.	.	.
CC(=O)C(C)Sc1ncnc2sc(-c3ccccc3)cc12 (stereo not given)	.	73	?
O=C(CSc1nnnn1-c1ccccc1)Nc1cccc(Br)c1	.	.	.
Cc1ccc(NC(=O)C(Cc2ccccc2)N2C(=O)C3C4CCC(C4)C3C2=O)cc1[N+](=O)[O-] (stereo not given)	.	.	.
Cn1cc(CNC(=O)c2cc(-c3ccc(Br)cc3)nc3ccccc23)cn1	.	.	.
SMILES	ID4 binder	mut p53 react	STK33 kin inh
Cc1cc(Cl)cc(Br)c1OCCCSc1ncccn1	.	131.9	.
C=C1CC/C=C(/C(=O)O)C[C@H](O)C2C1CC2(C)C (stereo not given in full)	.	/	.
Cc1cc([N+](=O)[O-])ccc1NC(=O)CSc1nnc(-c2cc3ccccc3o2)n1C	.	.	.
O=C(CSc1nnc(-c2ccc(Br)cc2)o1)Nc1ccccc1Cl	.	75	.
CCn1c(SCC(=O)Nc2cc(C)c(Cl)cc2OC)nnc1-c1cnccn1	.	.	.
CSc1ccccc1NC(=O)CN(C1CCCCC1)S(=O)(=O)c1ccc(F)cc1	.	.	.
CNC[C@H]1Oc2ccc(NS(=O)(=O)c3cccs3)cc2CC(=O)N([C@H](C)CO)C[C@H]1C	.	.	.
Cc1cc(O)c(C)c2c1Oc1c(C)c(O)cc(C)c1C(=O)O2	.	/	23
O=C(COc1ccccc1Cl)Nc1ccccc1C(=O)Nc1ccccc1	.	.	.
O=C(CN1C(=O)C2C3CCC(C3)C2C1=O)Nc1cccc(C(=O)O)c1 (stereo not given)	.	.	.
Cc1cccc(-c2nnc(SCC(=O)Nc3c(C)cc(I)cc3C)o2)c1	.	.	.
COc1cccc(S(=O)(=O)N2CCCC2C(=O)O)c1 (stereo not given)	.	.	.
Cc1cc(C)cc(OCC(=O)Nc2cc(-c3nc4ccc(C)cc4o3)ccc2C)c1	.	.	.
CCOc1ccccc1Nc1nc(N)nc(CSc2nccc(C)n2)n1	.	.	.
CCC(=O)Nc1ccc(Cl)c(NC(=O)COc2ccc(Br)cc2)c1	.	.	.
O=C(/C=C/N1CCOCC1)c1csc(-c2ccc(C(F)(F)F)cc2)n1	.	.	/
C/C(=C\C(=O)O)CCC1C(C)(O)CCC2C(C)(CO)CCCC12C (stereo not given)	.	.	.
CNC[C@@H]1Oc2ccc(NS(C)(=O)=O)cc2CC(=O)N([C@@H](C)CO)C[C@@H]1C	+	.	.
C[C@@H]1CN([C@@H](C)CO)C(=O)c2cc(-c3ccncc3)cnc2O[C@H]1CN(C)C	+	/	/

Source: PubChem BioAssay (Broad Institute)
